Experimental data as given in PMC12136788.
The full ranking holds about 24,000 sequences; the median of “enrichment r” is about 0.99, and the highest 2% start at about 3.7. The entries come from a sample that favours the highest values as a whole.

T1: UNK ZnF1-3 (human, UniProt Q9C0B0 31-174)
T1 sequence: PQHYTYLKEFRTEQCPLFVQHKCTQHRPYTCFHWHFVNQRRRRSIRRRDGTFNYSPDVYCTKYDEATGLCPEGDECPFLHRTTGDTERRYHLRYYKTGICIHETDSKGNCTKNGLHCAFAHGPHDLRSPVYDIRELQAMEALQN

B1: chr11:10830335:10830336:-_ENSG00000110321_ENST00000339995|hu_hu|FALSE|FALSE (ssRNA)
RNA: GGGAGUUCUACAGUCCGACGAUCGCAGCUGCCUCCUCAGGAUCCGGUCGUCGGGGAUAGGGAAGGGAGGGGAAAGGGGAACGGAAAACAAAAAAAAGGGGGAGGGAAGGGGGAGGAAGGAGUCGGGGACGGCCUCAAACUCAGCAACAGAGGAUUGAGCAUCA
B2: chr2:168009416:168009417:-_ENSMUSG00000051149_ENSMUST00000088001|perfect_dup|FALSE|FALSE (ssRNA)
RNA: GGGAGUUCUACAGUCCGACGAUCCAUAUGGUUGAGCAGAGUAUCUGUGGGUAAAUAGCGAUUACAGUAGAGGCAUUUGCUAGUAAAAUUGUGUAUUUUCAUAAUGUAGUUGGCUACUGCUGGGACUUUCUCAGCUUUAUGUUCCAACAGAGGAUUGAGCAUCA
B3: chr1:84034342:84034343:-_ENSMUSG00000045658_ENSMUST00000168574|mus_mus|FALSE|FALSE (ssRNA)
RNA: GGGAGUUCUACAGUCCGACGAUCGCCUGAGAAUGGUGAAAAUAGGCGUGGAGAUCUCCCAGCAGGAAGUGUUGGAAUAGGAGAGGAAAAAAAAAGUGAGAGGAGAGUCUGGAACCUUCCUCCCCAUCUGUACUCUCCUCAAGACAACAGAGGAUUGAGCAUCA
B4: 133834401_133834521_965_CDS_ENSMUSG00000050890_ENSMUST00000105876|mouse|control|control (ssRNA)
RNA: GGGAGUUCUACAGUCCGACGAUCUUUCAUUCGCCCAUUCAUAGACUUUUUCUUCACAGGGAUGAGAAGUUCCAUUUUGGGGUUUUCCAGAAGUGCCUCCCCAACAGGCACAAUUUCAGUCCCCUGCUUUACGUAACUCCCCAACAACAGAGGAUUGAGCAUCA
B5: chr8:95500983:95500984:-_ENSG00000164944_ENST00000437199|hu_hu|hu_hu_hu_mus_True|78_78 (ssRNA)
RNA: GGGAGUUCUACAGUCCGACGAUCAGAACACAUCUAUCGAGUAAAGGACCGUACAUGGACGACCUCUCCACUGCCUCCACUAACAAACUUUCCUCUCGAGCCUCCACUGCCGCUAUUUGUACUAGCCCAGGACGGUCCCAGGCCCAACAGAGGAUUGAGCAUCA
B6: chr7:141450121:141450122:+_ENSG00000106028_ENST00000265304|hu_mus|hu_hu_hu_mus_True|38_68 (ssRNA)
RNA: GGGAGUUCUACAGUCCGACGAUCUCAUCCGUUCUAUGCCUUUUCUUUUGUCUGGUCACUCAGAAAUAUAAUAUUAUCAGCUAUGAUUGUUGUUGCUUGUCGCCUCACAUUGUUUUUAUCCAUGUACUCGCCAUAGUCCACUUUCAACAGAGGAUUGAGCAUCA
B7: chr8:98731313:98731314:+_ENSG00000147649_ENST00000336273|hu_mus|motif|central (ssRNA)
RNA: GGGAGUUCUACAGUCCGACGAUCACAAGCUUUCUCCUGUUUUGGUCGGGCUUUUGAGGUAUUCACUGGAAGCUCUUCUCGGGUGUCCUUUUCUAGGUCUUCUGUGUCCUGUGUGUGAGAGUUAUCUUCCCCUUGCUUCUUCUUCAACAGAGGAUUGAGCAUCA
B8: 93992280_93998312_1055_3pUTR_ENSMUSG00000055932_ENSMUST00000069718|mouse|control|control (ssRNA)
RNA: GGGAGUUCUACAGUCCGACGAUCAUCAAAGGAUUUCAACGAGACGUCGCCAUCGUCUGAGUCAUUGAGGACAUUCUGCAGCGCCAACUGACAGCGUUCUAAGAUAUAAUCCAAGGUGCCUGUUGAGCACUCUGCCACACGGUGCAACAGAGGAUUGAGCAUCA
B9: chrX:20248820:20248821:+_ENSMUSG00000001924_ENSMUST00000001989|mus_mus|mus_mus_mus_hu_True|58_88 (ssRNA)
RNA: GGGAGUUCUACAGUCCGACGAUCGGCGAAGUCCGUCACCACAAAGUCAGGCUCUACCAGUGAGGCCACCAAGGAUUUAAAACUAAUCUUCUUAGGUACUUUGACCUGACUGACGAUGCCUCCACGGAUGUAGUCGGAGAAGUUCAACAGAGGAUUGAGCAUCA
B10: chr17:60770872:60770873:+_ENSG00000011028_ENST00000303375|hu_hu|hu_hu_hu_mus_True|18_78 (ssRNA)
RNA: GGGAGUUCUACAGUCCGACGAUCUCUUUAAAAAAAAAAAAAAAAAGACAAACAAUAAUAAUGGCACUCGAGAAUCAAGAACUACAAUAGAGGGUCCGCUUUGAGUUUUUGUUCACAACAUUGUCCCCUGGGACACGGGGACUGCAACAGAGGAUUGAGCAUCA
B11: chr17:60770872:60770873:+_ENSG00000011028_ENST00000303375|hu_hu|hu_hu_hu_mus_True|48_78 (ssRNA)
RNA: GGGAGUUCUACAGUCCGACGAUCUCUUUAAAAAAAAAAAAAAAAAGACAAACAAUAAUAAUGGCACUCGAGAAUCAAGAACUACAAAGAAAGGGCCGCUUUGAGUUUUUGUUCACAUCGUCCUGCACUGGGACACGGGGACUGCAACAGAGGAUUGAGCAUCA
B12: chr2:204281756:204281757:+_ENSG00000138443_ENST00000261017|hu_hu|motif|central (ssRNA)
RNA: GGGAGUUCUACAGUCCGACGAUCCUUUUCCAAGUAAGAACGUGGAGCCCACGGUGGGUCCUCUUCAGCAUAAGGAUCACGGUACUCAACCACAGCAGCUUCCUCCUCUUCGUAAUCUUCUGGAGGAGGAGGAGGUGGGGGAGACAACAGAGGAUUGAGCAUCA
B13: chr4:76721835:76721836:+_ENSG00000138768_ENST00000264904|hu_mus|hu_hu_hu_mus_True|68_78 (ssRNA)
RNA: GGGAGUUCUACAGUCCGACGAUCGUUUGGCUGGGGUUUCUGAGACGCUCUGGAAUAAACUCAUGUUUGCUAAUAAAAUCCUAGUUUCUCUAUGAAAUUCUCUUUGCCAAUCCUCUUCUCUAUUAGUUGCUUUAGUUUCUCUUUCAACAGAGGAUUGAGCAUCA
B14: chr14:62224477:62224478:+_ENSMUSG00000035235_ENSMUST00000039562|mus_hu|FALSE|FALSE (ssRNA)
RNA: GGGAGUUCUACAGUCCGACGAUCUUCAUUGAAAAUGAAAAACCCAUCUGUCACCUGUUCCCAGUAAAAAACUGAUUGUUCUAUGAAAUCGGCUGUUUUAGUCAGAUAGGAACUGAAGUUUGAAAGACAGCCUUUCCAAGUUGCCAACAGAGGAUUGAGCAUCA
B15: 31895827_31897285_3242_CDS_ENSMUSG00000042323_ENSMUST00000112095|mouse|control|control (ssRNA)
RNA: GGGAGUUCUACAGUCCGACGAUCCCAACAGCCGUACAACCAUUUUUCACCAGCUGAAUCCUCCCACAGUCUCUCAAUACACACUAUAUGUGGUUGUAGAUUGGCCUCCGCAGGUUCAACAUAGACAUAAUCUCCGACAUGAUACAACAGAGGAUUGAGCAUCA
B16: chr14:76906223:76906224:+_ENSMUSG00000022010_ENSMUST00000022587|mus_mus|FALSE|FALSE (ssRNA)
RNA: GGGAGUUCUACAGUCCGACGAUCCACUUCCUCCCUCACCGCAUACAUCAAAUGGCUUUUCACCAGAUCCAUAGCUUGCUCUAUUUUGUUGUCGAUAGCUACCACACUUGCACCAGAGCUAUUGUCAAGUCUCACGGAAGCGUUCAACAGAGGAUUGAGCAUCA
B17: chr1:71529667:71529668:-_ENSG00000132485_ENST00000254821|hu_hu|FALSE|FALSE (ssRNA)
RNA: GGGAGUUCUACAGUCCGACGAUCUUGUCACUGGAAAUACUGUUAAGAGAAACCUUUUUAUUUUUUAAACCAGAAAACAAACUAAAGCUCAUGUGACCAGAUUUUAAUUUUGAGAAAUAAACUCCAAAAGCAUUUUAAGCCAUACAACAGAGGAUUGAGCAUCA
B18: chr3:124025330:124025331:+_ENSMUSG00000044528_ENSMUST00000058994|mus_mus|FALSE|FALSE (ssRNA)
RNA: GGGAGUUCUACAGUCCGACGAUCGUUUAAUCUUAAUUCCCACCACCACUCAUACCGCUGCCAACCCUUAAAAACACAUUAGACAAUAACAAUAGCAAUAUUUAAAAAAGCACGACCCGUUCUGAAAAACAGAAACUCUCUAGCCAACAGAGGAUUGAGCAUCA
B19: chr14:76904430:76904431:+_ENSMUSG00000022010_ENSMUST00000022587|mus_mus|mus_mus_mus_hu_True|58_108 (ssRNA)
RNA: GGGAGUUCUACAGUCCGACGAUCUGCUGGAAAAAAAACCCUCGUGGAAAAAAAGAGGGAACACCAGCAGCCUUGUACAAACUAGAUAAAAUCUUCUGGCUUUCCGCAGCCCAGGGAGAAACAGAAAACGGCAGCCCUAAUUUACAACAGAGGAUUGAGCAUCA
B20: 55618536_55618656_2401_CDS_ENSG00000126787_ENST00000247191|human|control|control (ssRNA)
RNA: GGGAGUUCUACAGUCCGACGAUCAACAUCUGAAAUUCCUUCUUUUUUGUUAGUAUUAAUAUCAUCUGCUACUCCACCAGCAAGAAGAGGCAAACUCAUUCUCUCACUGGAUAAACAAUCCACCUUCAAGUCUGUCUUAUUUACCAACAGAGGAUUGAGCAUCA
B21: 77377103_77377223_5427_3pUTR_ENSG00000048649_ENST00000308488|human|control|control (ssRNA)
RNA: GGGAGUUCUACAGUCCGACGAUCUACAGUCCACCCAGGCCUUAAGAAAGACCACAUUCAUUUCACUAAUAACUCUCCAUCAGACACAAUAUAUUUGAGGCCACCUUAUUACCACUGCAUAAAGCUUAUUUAAAAAAAUUUGUUCAACAGAGGAUUGAGCAUCA
B22: 39249924_39250044_1625_CDS_ENSG00000115904_ENST00000402219|human|control|control (ssRNA)
RNA: GGGAGUUCUACAGUCCGACGAUCACUCCGGUACUGUAAAGAUAUCAAUGCUGCCAUCCAAUUGUUUUUCUCUUCAGCUGACUUGGCAGAAAAUAUAACACUAUUUUCAUCUUUUAAAAUUAUUUCAAAAGCAUGCUUGUAUUCCAACAGAGGAUUGAGCAUCA
B23: chr9:108650075:108650076:+_ENSMUSG00000032601_ENSMUST00000035220|mus_mus|FALSE|FALSE (ssRNA)
RNA: GGGAGUUCUACAGUCCGACGAUCAGCAAUUUGUUUAUGUAAACAGCACAGAGGUUAAACAAAACAAAACAAAACAAAAACCUACUAAAUACAAACAACAAAAACCCUAACCCAGAUAACCUUUCCUGGCUACUACUGGAAAGACAACAGAGGAUUGAGCAUCA
B24: chr1:109605425:109605426:-_ENSG00000197780_ENST00000461096|hu_mus|FALSE|FALSE (ssRNA)
RNA: GGGAGUUCUACAGUCCGACGAUCUUUAAUCAACUCUCCGUUCUCACAAUUAAAGUACUUACAUUUCCGUCACUAGAGCACAGCCAGAAACACCUGGGCUGGCAUCGGCUCUUUAAGCCCUGCCGUUCCCACUACUGAGGCAUUCAACAGAGGAUUGAGCAUCA
B25: chr5:143665338:143665339:-_ENSMUSG00000029580_ENSMUST00000100497|mus_hu|FALSE|FALSE (ssRNA)
RNA: GGGAGUUCUACAGUCCGACGAUCCACCUUCACCGUUCCAGUUUUUAAAUCCUGAGUCAAGCCAAAAAAAAAAAAAAAACCAAAACAAAACAAAAAAAACAAAUAAAGCCAUGCCAAUCUCAUCUUGUUUUCUGCGCAAGUUAGCAACAGAGGAUUGAGCAUCA
B26: chr2:32530853:32530854:+_ENSG00000119820_ENST00000437765|hu_mus|FALSE|FALSE (ssRNA)
RNA: GGGAGUUCUACAGUCCGACGAUCUUCAGAAUUCUGACCAAAAAAAAGAAAAAAAAAUCCCAGAUAACUGCAAUUACUUAAAUACAAAAAAUAUUGUUUUAAAAAGACUUUAAGCCUGCCUCUCUAUCUGGAAUGUAUAAAAUUCAACAGAGGAUUGAGCAUCA

biological target: T1, UNK ZnF1-3; experiment: nsRBNS (natural sequence RNA bind-n-seq); RBNS binding buffer (assumed for nsRBNS): 25 mM Tris pH 7.5, 150 mM KCl, 3 mM MgCl2, 0.01% Triton X-100, 500 ug/ml BSA, 20 U/ml SUPERase-In, 4 C; UNK is unkempt and MSI1 is Musashi-1; names of the RNAs are library labels; protein concentration not given here; high values mean tight binding

| Binder | binding signal [enrichment R] |
| --- | --- |
| B1 | 2.73 |
| B2 | 2.12 |
| B3 | 1.32 |
| B4 | 0.863 |
| B5 | 1.53 |
| B6 | 0.44 |
| B7 | 0.279 |
| B8 | 1.07 |
| B9 | 0.887 |
| B10 | 4.19 |
| B11 | 4.71 |
| B12 | 0.684 |
| B13 | 0.621 |
| B14 | 0.96 |
| B15 | 1.01 |
| B16 | 1.04 |
| B17 | 1.66 |
| B18 | 4.17 |
| B19 | 2 |
| B20 | 1.29 |
| B21 | 3.78 |
| B22 | 1.14 |
| B23 | 4.03 |
| B24 | 0.922 |
| B25 | 2.75 |
| B26 | 4.78 |
